The values below come from PubChem BioAssay (NCATS).

Experiment [1] in a line: qHTS for Inhibitors of the Functional Ribonucleoprotein Complex (vRNP) of Lassa (LASV) Arenavirus: LASV Primary Screen - GLuc reporter signal (AID 1347082; calls by dose curve; tested in HEK293 reporter line; further: nearly all actives have a fitted effect of over 60% in size; further: potency means the concentration at half of the fitted maximal effect).
Experiment [2] in a line: qHTS for Inhibitors of the Functional Ribonucleoprotein Complex (vRNP) of Lassa (LASV) Arenavirus: Viability assay - alamar blue signal for LASV Primary Screen (AID 1347083; calls by dose curve; tested in HEK293 reporter line; further: nearly all actives have a fitted effect of over 80% in size; further: potency means the concentration at half of the fitted maximal effect). Background: qHTS replaces the single test concentration by a dilution series.
The target of experiment [3] is T1, Tyrosine-protein phosphatase non-receptor type substrate 1 (Homo sapiens) + Leukocyte surface antigen CD47 (Homo sapiens) (UniProt P78324+Q08722). Briefly: CD47-SIRPalpha protein protein interaction - LANCE assay qHTS validation (AID 1347057; active means well fitted curve in the direction sought with a large enough effect in the signal ratio, with a control signal flat, not every such curve was filed as active; the % refers to the signal ratio; further: series mostly up to about 38 µM). The method, boiled down: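 Inhibition of soluble CD47/SIRPalpha ectodomain association by titrated compounds, measured as 665/615 nm time-resolved FRET ratio after sequential 30 min room-temperature incubations.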
For orientation: In TR-FRET formats the signal depends on donor and acceptor labels being close together.

The target of experiment [4] is T1, Tyrosine-protein phosphatase non-receptor type substrate 1 (Homo sapiens) + Leukocyte surface antigen CD47 (Homo sapiens). Nature of the experiment: CD47-SIRPalpha protein protein interaction - Alpha assay qHTS validation (AID 1347059).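 Further: bead proximity luminescence from CD47 binding SIRPalpha after compound preincubation with SIRPalpha.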 The gist of the method:
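AlphaScreen signal between CD47-His (12.5 nM) and biotin-SIRPalpha (25 nM) soluble extracellular domains, bead-captured via Ni-NTA and streptavidin. Compounds, in 7-point titrations, met SIRPalpha 30 min before CD47; PBS pH 7.4 with 0.05% IGEPAL.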

The target of experiment [5] is Parathyroid hormone/parathyroid hormone-related peptide receptor (Homo sapiens) (UniProt Q03431). Briefly: qHTS for PTHR1 Agonists: Optimization Screen against the NCGC LOPAC library (AID 1347079).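 Further: GloSensor cAMP luminescence in HEK-293 GP2 cells expressing human PTHR1 with IBMX.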 The method, boiled down: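 HEK-293 GP2 cells, PTHR1 + GloSensor cAMP; 3000 cells/well, o/n. Luciferin + IBMX 0.5mM each (stock), 1 hr 37C. Cpd titration, 1 hr 37C. Lum after 15 min RT. Ctrl M-PTH(1-15) top 10uM.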

Experiment [6] in a line: qHTS for Inhibitors of the Functional Ribonucleoprotein Complex (vRNP) of Lymphocytic Choriomeningitis Arenaviruses (LCMV): Viability assay - alamar blue signal for LCMV Primary Screen (AID 1347085; calls by dose curve; tested in HEK293 reporter line; further: nearly all actives have a fitted effect of over 80% in size; further: potency means the concentration at half of the fitted maximal effect).
In experiment [7] the target is Nucleoprotein (Lymphocytic choriomeningitis virus (strain Armstrong)) (UniProt P09992). Briefly: qHTS for Inhibitors of the Functional Ribonucleoprotein Complex (vRNP) of Lymphocytic Choriomeningitis Arenaviruses (LCMV): LCMV Primary Screen - GLuc reporter signal (AID 1347086; calls by dose curve; further: series mostly up to about 57 µM; nearly all actives have a fitted effect of over 70% in size).
Experiment [8] is described as follows: qHTS of pediatric cancer cell lines to identify multiple opportunities for drug repurposing: Primary screen for TC32 cells (AID 1347089). Further: nearly all actives have a fitted effect of over 60% in size. The method, boiled down: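 Luminescent CellTiter-Glo read-out of metabolically active TC32 cells after 48 h compound exposure. Primary: MIPE 11-point, 0.78 nM–46 µM; NPC 8-point, 0.59 nM–46 µM. Confirmatory: 11-point dilutions.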

Experiment [9] can be described thus: qHTS of pediatric cancer cell lines to identify multiple opportunities for drug repurposing: Primary screen for DAOY cells (AID 1347090). Further: nearly all actives have a fitted effect of over 55% in size. Further: potency means the concentration at half of the fitted maximal effect. The gist of the method: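 Cell viability, CellTiter-Glo luminescence; 500-1,000 cells/well, 8- or 11-point titration, 48 h compound exposure at 37 degrees C, 5% CO2. Controls: DMSO neutral, bortezomib 2.3 µM final as positive.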

Inconclusive results are not listed. Calls of active or inactive are those of the source. Unless noted, the call rests on the fitted dose curve; in most records, active means well fitted curve in the direction sought with a large enough effect; inconclusive means small, poorly fitted or top-dose-only effect, or another doubt; inactive means no such curve, though single readings can be large; an effect the other way counts as inactive or inconclusive.

Parathyroid hormone/parathyroid hormone-related peptide receptor (Homo sapiens), sequence (Q03431 whole entry, looked up): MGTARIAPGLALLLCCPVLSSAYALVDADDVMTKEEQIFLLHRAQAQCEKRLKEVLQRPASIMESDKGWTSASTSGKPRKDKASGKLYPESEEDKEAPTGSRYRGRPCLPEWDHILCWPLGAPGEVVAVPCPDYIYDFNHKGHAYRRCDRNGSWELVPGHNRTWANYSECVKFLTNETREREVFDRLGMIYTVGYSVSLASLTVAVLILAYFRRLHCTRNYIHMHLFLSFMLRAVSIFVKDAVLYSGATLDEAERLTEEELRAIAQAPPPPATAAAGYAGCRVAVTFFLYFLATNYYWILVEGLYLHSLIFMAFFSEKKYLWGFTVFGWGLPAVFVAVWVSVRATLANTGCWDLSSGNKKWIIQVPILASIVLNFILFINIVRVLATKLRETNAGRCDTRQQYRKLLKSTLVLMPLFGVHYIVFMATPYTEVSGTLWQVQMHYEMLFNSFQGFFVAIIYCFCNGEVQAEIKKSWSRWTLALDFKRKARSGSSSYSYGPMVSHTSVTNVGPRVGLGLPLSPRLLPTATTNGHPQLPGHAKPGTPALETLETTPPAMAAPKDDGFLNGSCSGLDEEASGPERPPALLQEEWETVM
Nucleoprotein (Lymphocytic choriomeningitis virus (strain Armstrong)), sequence (P09992 whole entry, looked up): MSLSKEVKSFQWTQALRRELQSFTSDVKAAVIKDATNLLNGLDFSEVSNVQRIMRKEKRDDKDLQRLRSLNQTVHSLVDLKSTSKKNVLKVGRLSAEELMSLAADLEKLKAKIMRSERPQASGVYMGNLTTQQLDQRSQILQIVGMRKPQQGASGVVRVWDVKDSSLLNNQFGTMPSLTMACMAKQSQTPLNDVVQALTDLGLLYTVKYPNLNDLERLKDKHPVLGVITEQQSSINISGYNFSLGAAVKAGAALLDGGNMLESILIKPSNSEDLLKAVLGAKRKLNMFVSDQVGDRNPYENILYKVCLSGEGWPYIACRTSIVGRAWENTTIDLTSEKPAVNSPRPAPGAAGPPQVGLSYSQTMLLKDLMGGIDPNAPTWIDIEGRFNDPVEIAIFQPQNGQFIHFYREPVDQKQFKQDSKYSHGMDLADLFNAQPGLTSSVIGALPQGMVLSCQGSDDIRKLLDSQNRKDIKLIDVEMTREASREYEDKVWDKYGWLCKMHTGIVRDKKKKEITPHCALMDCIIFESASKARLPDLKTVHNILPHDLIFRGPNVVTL
T1 sequence (P78324 whole entry, looked up, the tested form may be a part): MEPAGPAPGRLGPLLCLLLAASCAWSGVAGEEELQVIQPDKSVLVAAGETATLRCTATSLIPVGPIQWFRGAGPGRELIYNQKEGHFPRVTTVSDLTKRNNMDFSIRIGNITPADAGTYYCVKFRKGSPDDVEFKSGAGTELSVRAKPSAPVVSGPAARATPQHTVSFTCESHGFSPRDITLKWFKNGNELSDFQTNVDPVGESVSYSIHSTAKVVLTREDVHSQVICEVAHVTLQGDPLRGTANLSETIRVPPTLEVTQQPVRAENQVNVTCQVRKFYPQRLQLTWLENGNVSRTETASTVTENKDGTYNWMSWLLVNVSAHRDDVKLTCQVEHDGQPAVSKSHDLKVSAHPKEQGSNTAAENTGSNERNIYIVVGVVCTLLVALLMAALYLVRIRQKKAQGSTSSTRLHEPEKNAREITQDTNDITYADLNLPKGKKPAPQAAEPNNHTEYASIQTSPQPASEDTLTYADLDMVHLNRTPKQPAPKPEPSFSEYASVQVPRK
T1 sequence (Q08722 whole entry, looked up, the tested form may be a part): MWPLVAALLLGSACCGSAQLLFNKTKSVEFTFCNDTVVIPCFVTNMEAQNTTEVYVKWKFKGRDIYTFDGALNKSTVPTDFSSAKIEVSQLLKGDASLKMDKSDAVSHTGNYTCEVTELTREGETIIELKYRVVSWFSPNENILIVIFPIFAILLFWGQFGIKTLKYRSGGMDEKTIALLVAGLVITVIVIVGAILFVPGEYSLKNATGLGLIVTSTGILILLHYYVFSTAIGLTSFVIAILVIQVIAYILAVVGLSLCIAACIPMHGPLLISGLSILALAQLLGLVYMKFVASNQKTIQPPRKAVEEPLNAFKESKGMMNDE

Regarding `CCOc1ccc(Nc2nc(-c3c(C)nc4ccccn34)cs2)cc1`, the Potency result in experiment [1] is “inactive”. Also, in experiment [2], the Potency was 0.0049 µM (active).

As for `CC1=NN=C(c2ccc(N)cc2)c2cc3c(cc2C1)OCO3`, the outcome in experiment [3] and in experiment [5] was inactive. The Potency entry in experiment [4], in experiment [1], in experiment [2], in [6], in [7] and in experiment [8] was “inactive” throughout. In addition, the Potency result in [9] is “inactive”.

Turning to `c1cc(-c2cnn3cc(-c4ccc(OCCN5CCCCC5)cc4)cnc23)ccn1`, the Potency in [1] was 34.3 µM (active); in [2], 17.2 µM (active).

As for `CN(C)CCCN=c1c2ccccc2n(C)c2[nH]c(=O)n(C)c(=O)c12`, in experiment [1], the Potency result is “inactive”. Further, the Potency in experiment [2] is 19.3 µM (active).

As for `CCCN(CCC)C1CCc2ccc(O)cc2C1` (configuration not stated), the result in experiment [3] and in experiment [5] was inactive. Moreover, the Potency result in [4], in [1], in [2], in experiment [6] and in experiment [7] was “inactive” throughout.

On to `Oc1ccc2c3c1O[C@H]1c4[nH]c5c(c4C[C@@]4(O)[C@@H](C2)N(CC2CC2)CC[C@]314)C[C@@]1(O)[C@H]2Cc3ccc(O)c4c3[C@@]1(CCN2CC1CC1)[C@H]5O4`, for which the result in experiment [3] and in experiment [5] was inactive. Further, the Potency result in [4], in [1], in [2], in experiment [6], in experiment [7] and in [8] was “inactive” throughout. Moreover, the Potency entry in [9] was “inactive”.

On to `CC(Cc1ccc(O)cc1)NCC(O)c1cc(O)cc(O)c1` (configuration not stated), for which the result in [3] and in experiment [5] was inactive. Moreover, the Potency entry in [4], in experiment [1], in experiment [2], in experiment [6], in experiment [7] and in experiment [8] was “inactive” each time. For the same compound, the Potency result in [9] was “inactive”.

For `Cc1cc([C@@H](C)Nc2ccccc2C(=O)O)c2nc(N3CCOCC3)cc(=O)n2c1`, the Potency was 39.5 µM (active) in experiment [1] and 5.59 µM (active) in [2].

Regarding `CC(C)(C)c1ccc(O)c(O)c1`, the Potency entry in experiment [1] is “inactive”.

Regarding `Cc1c(C(=O)c2cccc3ccccc23)c2cccc3c2n1[C@H](CN1CCOCC1)CO3`, in [5], the compound was called inactive. Further, the Potency entry in [8] was “inactive”. Moreover, the Potency in experiment [9] is 23.5 µM (active).

For the compound `Nc1cccc2c(N)cccc12`, the Potency result in [1] is “inactive”.

Consider `CC(=O)N(C)C1(c2ccccc2)CCN(CCC[C@]2(c3ccc(Cl)c(Cl)c3)CCCN(C(=O)c3ccccc3)C2)CC1`, for which the Potency entry in [1] and in experiment [2] was “inactive” each time.

Take `Cc1ccc(NC(=O)c2ccc(CN3CCN(C)CC3)cc2)cc1Nc1nc(-c2cccnc2)cs1`: in [1], the Potency entry was “inactive”.

`CCCCCN(CCC12CC3CC(CC(C3)C1)C2)C(=O)NCCCc1ccncc1`: the Potency entry in [1], in [2], in experiment [6] and in [7] was “inactive” throughout.

Take `COc1ccc(-c2ccc3c(N4CCOCC4)nc(N4C[C@@H](C)O[C@@H](C)C4)nc3n2)cc1CO`: the Potency in [1] was 0.344 µM (active); in [2] it was 0.243 µM (active); in experiment [6] it was 1.09 µM (active).

Take `O=C1C(CCC(O)c2ccc(F)cc2)C(c2ccc(O)cc2)N1c1ccc(F)cc1` (configuration not stated): the Potency entry in [1], in experiment [2], in experiment [6] and in experiment [7] was “inactive” each time.

Consider `NC(=O)c1ccc(N(C(N)=O)c2c(F)cccc2F)nc1-c1ccc(F)cc1F`, for which the Potency result in experiment [1] was “inactive”. In addition, the figures for the Potency in experiment [2] and in experiment [6] were 34.3 µM (active) and 17.2 µM (active), respectively.

Turning to `COc1cc2c(cc1OC)CC(=O)N(CCCN(C)C[C@H]1Cc3cc(OC)c(OC)cc31)CC2`, the Potency entry in experiment [1], in experiment [2] and in experiment [6] was “inactive” throughout.

Regarding `CC1(C)CCC(c2ccc(Cl)cc2)=C(CN2CCN(c3ccc(C(=O)NS(=O)(=O)c4ccc(N[C@H](CCN5CCOCC5)CSc5ccccc5)c(S(=O)(=O)C(F)(F)F)c4)cc3)CC2)C1`, the Potency entry in [1], in [2], in experiment [6] and in experiment [7] was “inactive” each time.

As to `Nc1nc2ccc([N+](=O)[O-])cc2s1`, the Potency result in experiment [1], in [2] and in experiment [6] was “inactive” throughout.

On to `COc1ccc2c(c1)CC[C@@H](CN(C)CC(=O)O)[C@H]2c1ccccc1`, for which, in experiment [1], the Potency result was “inactive”. The figures for the Potency in experiment [2] and in experiment [6] were 10.9 µM (active) and 4.85 µM (active), respectively.

In the case of `COc1cc(OC2CCN(C)CC2)ccc1Nc1ncc2c(n1)n(C1CCCC1)c(=O)n2C`, in experiment [1], the Potency entry was “inactive”. For the same compound, the Potency in experiment [2] was 24.3 µM (active); in experiment [6], 17.2 µM (active).

In the case of `Cn1cc(-c2ccc3nnc(C(F)(F)c4ccc5ncccc5c4)n3n2)cn1`, the Potency result in experiment [1], in [2], in [6] and in experiment [7] was “inactive” in each case.

Consider `OCc1ccccn1`, for which the Potency result in experiment [1], in [2], in experiment [6] and in experiment [7] was “inactive” each time.

`C[C@@]12O[C@@H](C[C@]1(O)CO)n1c3ccccc3c3c4c(c5c6ccccc6n2c5c31)CNC4=O`: the Potency was 9.68 µM (active) in experiment [1], 0.432 µM (active) in experiment [2] and 21.7 µM (active) in experiment [6].

In the case of `Nc1ccccc1N`, the Potency result in experiment [1], in experiment [2], in experiment [6] and in [7] was “inactive” throughout.

For the compound `CC(=O)OCCN1C(=O)c2c(C)nc3ccc(S(=O)(=O)N4CCOCC4)cc3c2C1=O`, the Potency result in experiment [1], in [2] and in experiment [6] was “inactive” each time.

Turning to `C[C@H](NC(=O)Cc1cc(F)cc(F)c1)C(=O)N[C@@H]1C(=O)N(C)c2ccccc2-c2ccccc21`, the Potency result in [1], in experiment [2], in experiment [6] and in experiment [7] was “inactive” each time.
